# T1: TALE RAGT2-Renila luciferase fusion (pCLS24992) (artificial, UniProt P14727 SEQ:21-699)
# T1 chain: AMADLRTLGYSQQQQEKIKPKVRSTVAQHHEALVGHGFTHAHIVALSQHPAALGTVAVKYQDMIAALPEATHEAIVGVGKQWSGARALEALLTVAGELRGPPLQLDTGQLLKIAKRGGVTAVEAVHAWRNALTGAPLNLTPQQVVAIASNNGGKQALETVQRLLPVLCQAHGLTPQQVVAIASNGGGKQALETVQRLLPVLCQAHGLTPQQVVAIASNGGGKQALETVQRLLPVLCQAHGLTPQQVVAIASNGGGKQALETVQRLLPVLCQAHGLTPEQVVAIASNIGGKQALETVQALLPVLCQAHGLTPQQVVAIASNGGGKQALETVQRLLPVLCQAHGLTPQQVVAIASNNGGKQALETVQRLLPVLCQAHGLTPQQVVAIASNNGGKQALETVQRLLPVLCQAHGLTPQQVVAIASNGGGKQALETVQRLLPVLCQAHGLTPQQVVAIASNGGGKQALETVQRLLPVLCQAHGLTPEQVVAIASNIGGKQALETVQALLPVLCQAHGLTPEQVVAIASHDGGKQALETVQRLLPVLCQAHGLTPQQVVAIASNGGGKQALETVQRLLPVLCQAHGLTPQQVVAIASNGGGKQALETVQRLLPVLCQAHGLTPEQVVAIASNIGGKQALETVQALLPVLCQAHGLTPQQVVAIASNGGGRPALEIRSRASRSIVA
# B1: pray SEQ 6 :bait (dsDNA)
# DNA 1: CATGGTTTATGGTTACTTATGG
# DNA 2: GTACAAAAAAGCAGTCGACTAGGGATAACAGGGTAATTATATAAACCTAACCCTCTTAGCATGAAGGTACCATAAGTAACCATAAACAATG
# Molecular target: T1, TALE RAGT2-Renila luciferase fusion …
# Test: mutation at T0 reduces luminescence by more than 60%; capture plus TALE binding
# Conditions: tags: N-terminal His tag, C-terminal Renilla luciferase fusion; deltaN152 N-terminal domain, C11 C-terminal truncation; expressed in E. coli; label: biotin on bait; mismatched duplex
# Experimental: Different ssDNA targets (SEQ ID NO 6-20) harboring unique or multiple mutations with respect to the ssDNA wild type pray (SEQ ID NO 5, 10 pmol) were synthesized and used to assess the specificity of TALE RAGT2-Renila detector system. We first studied the effect of increasing amount of mutation within the ssDNA target on the luminescence of TALE RAGT2-Renila according to the detection protocol described earlier. Briefly, 10 pmol of ssDNA wild type or mutated were incubated with the ssDNA biotinylated pray already immobilized on the streptavidine coated plate. The mixture was heated and allow to cool down to RT. After washing the well with high and low salt containing TBST buffers, an excess of TALE RAGT2-Renila was added to the well (^{˜}300 pmol total), the unbound was then removed by two low salt buffer washing steps and the reaction mixture was added to determine luminescence. The luminescence obtained for each of the ssDNA prays used is illustrated in FIG. 20.
binder,measurement,value
B1,binding signal,< 40 % of WT

# From patent US20160355875, “METHODS AND KITS FOR DETECTING NUCLEIC ACID SEQUENCES OF INTEREST USING DNA-BINDING PROTEIN DOMAIN” (CELLECTIS, published 2016)
